# Source: PubChem BioAssay
# The entries come from a sample that favours hits as a whole.
# GIRK2 activator – Activators of human GIRK2-containing channels | AID 1259324 | 34,000 tested, under 10 active | HEK293 GIRK2/NPY4 cells, thallium flux fluorescence | activation (% efficacy), % for hits at 37.5 µM;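 active means primary screen hit, no activity in plain HEK293 cells, and in GIRK2-only cells above 5% efficacy rising with concentration; inactive means the rest, including fluorescent compounds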;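 further: efficacy is normalized control-subtracted fluorescence 15 s after thallium addition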
# GluA2 TARP mod – modulators of AMPA receptor GluA2-stargazin complexes | O88602+P19491 | HEK293 GluA2+stargazin, membrane potential dye (FDSS), glutamate EC50; hits were called plate by plate, in both directions | calls only at 30 µM | 3.5% of 40,000 active | AID 1259245;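 active means any of four per-well response measures lying three or more SD from its plate-wide compound average, in either direction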
# * marks the source's active call; other numbers are inactive results; i = inactive; . = no result shown; + = active, no number.
SMILES,GIRK2 activator,GluA2 TARP mod
COc1ccc(-c2ccc(=O)n(CCNS(=O)(=O)c3ccc(OC)cc3OC)n2)cc1,.,i
COC(=O)c1ccc(NC(=O)C(=O)NCC2CCN(C(=O)c3ccccc3F)CC2)cc1,i,i
O=C(N1CCCCC1)N1CCN(S(=O)(=O)N2CCCCC2)CC1,.,i
O=C1CC(c2nc(-c3ccc4c(c3)OCO4)no2)CN1c1ccc2c(c1)OCO2 (centres undefined),i,i
CCOC(=O)C1CCN(C(=O)Cc2csc(Nc3cccc(C(F)(F)F)c3)n2)CC1,i,+
CC(C(=O)Nc1cc(Cl)ccc1O)N1C(=O)c2ccccc2S1(=O)=O (centres undefined),i,+
Cc1cc(C)c(C)c(Cn2c(C(C)O)nc3ccccc32)c1C (centres undefined),.,i
O=C(c1cc(Cl)ccc1Cl)N1CCCN(CCn2cccn2)CC1,i,i
COCCN1CCC(CNC(=O)C2CCN(S(C)(=O)=O)CC2)CC1,i,.
NC(=O)CSc1nc(-c2ccccc2)c(NC(=O)c2ccccc2)s1,i,i
O=S(=O)(Nc1ccc(Nc2cc(-n3ccnc3)ncn2)cc1)c1ccc2ccccc2c1,i,i
Cc1cc(N2CCC(Cc3ccccc3)CC2)nc(-n2cc([N+](=O)[O-])cn2)n1,i,i
CC(C)NC(=O)CSc1nnc(N2CCN(c3ccc(F)cc3)CC2)s1,i,+
Cc1cc(C(=O)Nc2cccc3c2C(=O)NC3=O)on1,i,+
O=C(Nc1ccc(F)cc1)N1CCC2(CC1)NC(=O)N(Cc1ccc(Cl)cc1)C2=O,i,.
Cc1cccc(Nc2ccc(N3CCN(C(=O)Cc4c[nH]c5ccccc45)CC3)nn2)n1,i,+
CC(=O)Oc1ccc2c(c1)O/C(=C\c1c(Cl)cccc1Cl)C2=O,.,i
O=c1nc(SCc2cccc([N+](=O)[O-])c2)c2c(n1CC1CCCO1)CCC2 (centres undefined),i,i
CCOC(=O)N1CCN(C(=O)c2nn(-c3ccc(F)cc3)cc2OCC)CC1,i,i
O=C(C1CCCCC1)N1CCN(c2ccc(-c3ccncc3)nn2)CC1,i,i
COc1ccc(CCS(=O)(=O)Nc2ccc3c(c2)N(C(=O)C(C)(C)C)CC3)cc1,i,+
O=C(Nc1ccc(SC(F)F)cc1)c1cc2ccccc2oc1=O,.,i
